Compound activity deposited in PubChem by several laboratories.
Compounds with a hit are over-represented: about 5% of the library has one in this group of screens.
EBI2 block = EBI2 receptor antagonists, beta-arrestin recruitment, primary screen, cell-based, luminescence, 7a,25-OHC stimulation, uHTS. G-protein coupled receptor 183 (Homo sapiens), P32249. inhibition, % at 5 µM. 7a,25-OHC stimulated. hit rate 0.81% among 360,000; in the data active = inhibition above about 38%;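 note: enzyme fragment complementation signal reports receptor beta-arrestin coupling in cells; 0% = agonist plus DMSO wells and 100% = wells without agonist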
AHR act = AHR activators, primary screen, cell-based, luminescence, luciferase reporter, human | AHR-responsive luciferase reporter cells | activation, % at 5 µM | hit rate 2.5% among 320,000; in the data active = activation above about 47%;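 note: 0% = vehicle wells and 100% = reference agonist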
SENP6 inh = SENP6 protease inhibitors, primary screen, biochemical, luminescence, uHTS. Sentrin-specific protease 6 (Homo sapiens), Q9GZR1. Recombinant SENP6 catalytic domain, aminoluciferin luminescence. inhibition, % at 10 µM. hit rate 1.8% among 330,000;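 active = inhibition above about 50% at the single tested dose, limit read from the data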;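 note: plate controls were DMSO wells with enzyme for no effect and DMSO wells lacking enzyme for full effect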
Target sequence (Q9GZR1 628-1112 limits assumed): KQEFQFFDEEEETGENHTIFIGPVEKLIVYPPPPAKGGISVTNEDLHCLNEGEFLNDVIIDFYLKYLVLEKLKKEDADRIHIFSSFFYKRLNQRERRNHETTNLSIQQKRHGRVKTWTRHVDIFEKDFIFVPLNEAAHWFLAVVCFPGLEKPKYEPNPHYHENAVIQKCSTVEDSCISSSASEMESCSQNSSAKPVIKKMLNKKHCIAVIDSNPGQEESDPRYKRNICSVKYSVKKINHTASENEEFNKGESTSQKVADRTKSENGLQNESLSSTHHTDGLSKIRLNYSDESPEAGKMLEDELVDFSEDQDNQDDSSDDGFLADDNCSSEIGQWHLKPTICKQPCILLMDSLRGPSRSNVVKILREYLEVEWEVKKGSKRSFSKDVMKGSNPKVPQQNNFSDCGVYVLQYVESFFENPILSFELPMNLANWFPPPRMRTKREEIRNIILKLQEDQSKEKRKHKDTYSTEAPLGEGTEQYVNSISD
SENP8 block-1 = human SENP8 protease inhibitors, primary screen, biochemical, fluorescence, Nedd8 protein substrate, uHTS; Sentrin-specific protease 8 (Homo sapiens), Q96LD8; recombinant SENP8; inhibition, % at 20 µM; hit rate 0.64% among 360,000; in the data active = inhibition mostly above about 40%, no sharp cut-off; inactive = mostly below about 27%
SENP7 block = SENP7 protease inhibitors, primary screen, biochemical, luminescence, uHTS. hit rate 1.5% among 330,000. recombinant SENP7, Z-RLRGG-aminoluciferin luminescence, 40 min. inhibition, % at 5 µM;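 active = inhibition above about 50% at the single test dose, limit read from the data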;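 note: plate controls were DMSO with enzyme for no effect and no enzyme buffer wells for full effect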
SENP8 block-2 = SENP8 protease inhibitors, primary screen, biochemical, luminescence; Sentrin-specific protease 8 (Homo sapiens), Q96LD8; purified SENP8, Z-RLRGG-aminoluciferin cleavage; inhibition, % at 10 µM; hit rate 1.2% among 330,000; AID 2540, 2010; in the data active = inhibition above about 50%
SENP8 conf = human SENP8 protease inhibitors, confirmation, biochemical, Nedd8 protein substrate, single concentration | shares compounds with SENP8 block-1 | purified SENP8, Nedd8-AMC/pro-Nedd8 cleavage fluorescence, 30 min | inhibition, % at 25 µM | hit rate 15% among 1,400 | AID 624319, 2012; in the data active = inhibition mostly above about 39%, no sharp cut-off; inactive = mostly below about 34%
Active calls of the source: *.

Screening O=C(CS(=O)(=O)Cc1ccccc1)N1CCc2ccccc2C1 returned EBI2 block -3, SENP6 inh 6, SENP8 block-1 50*, SENP7 block -10, SENP8 block-2 -3 and SENP8 conf 76*.
`Cc1cc(-c2nnn(CCCOC(C)(C)C)c2C)ccc1-c1cn(CCCOC(C)(C)C)nn1` gave EBI2 block -7 and SENP8 block-1 -18.
Screening COc1ccccc1NS(=O)(=O)c1ccc(N/N=C/c2c(C)nn(-c3ccccc3)c2N2CCCC2)c([N+](=O)[O-])c1 returned EBI2 block 12, AHR act -1, SENP6 inh 23, SENP8 block-1 45*, SENP7 block 10, SENP8 block-2 2 and SENP8 conf 16.
Screening CC(NC(=O)COC(=O)c1ccc([N+](=O)[O-])o1)c1ccccc1 (stereo unspecified) returned EBI2 block -14, AHR act 0, SENP6 inh 8, SENP8 block-1 57*, SENP7 block 8, SENP8 block-2 11 and SENP8 conf 88*.
O=C(O)/C=C/C(=O)N1CCN(Cc2ccc3c(c2)OCO3)CC1 was read as EBI2 block -11, AHR act 0, SENP6 inh -23, SENP8 block-1 13, SENP7 block 8 and SENP8 block-2 3.
For O=C(COC(=O)c1ccc([N+](=O)[O-])o1)NCc1ccc2c(c1)OCO2 the results were EBI2 block -22, AHR act 1, SENP6 inh 20, SENP8 block-1 41*, SENP7 block -1, SENP8 block-2 6 and SENP8 conf 76*.
`COC(=O)CCC(=O)OC1(C)C(=O)C=C2C=C3CCCN3C=C2C1=O` (stereo unspecified) gave EBI2 block -15, AHR act 0, SENP6 inh 11, SENP8 block-1 53*, SENP7 block 3, SENP8 block-2 6 and SENP8 conf 47*.
`Cc1ccc(OCCCC(=O)N(C)CC(=O)Nc2ccccc2Br)cc1` gave EBI2 block 2, AHR act 6, SENP6 inh 2, SENP8 block-1 37*, SENP7 block 10, SENP8 block-2 -1 and SENP8 conf -5.
COc1ccc(NC(=O)C2CCCN(C(=O)Nc3ccc(F)cc3)C2)cc1 (stereo unspecified) was read as EBI2 block 4, AHR act 2, SENP6 inh -5, SENP8 block-1 12, SENP7 block 5 and SENP8 block-2 -1.
CCOC(=O)c1sc(NC(=O)c2ccc(=O)[nH]c2)nc1C was read as EBI2 block -2, AHR act 9, SENP6 inh 8, SENP8 block-1 -67, SENP7 block 6 and SENP8 block-2 -3.
Screening CC(C)CC(=O)Nc1ccc(-c2nnn(CC(=O)NCc3ccco3)n2)cc1 returned EBI2 block -16, AHR act 6, SENP6 inh -23, SENP8 block-1 10, SENP7 block -8 and SENP8 block-2 -4.
Screening O=C(CCC1CCCC1)N1CCN(C(=O)COc2ccccc2)CC1 returned EBI2 block 28, AHR act -4, SENP6 inh -4, SENP8 block-1 9, SENP7 block 6 and SENP8 block-2 4.
CC1(C(=O)Nc2ccc3nc[nH]c3c2)CCN1C(=O)C1(c2ccccc2)CCCC1 (stereo unspecified) was read as EBI2 block 10 and SENP8 block-1 27.
`Cn1c(NNC(=O)c2ccccc2F)cc(=O)n(C)c1=O` gave EBI2 block -12, AHR act 6, SENP6 inh -2, SENP8 block-1 23, SENP7 block -2 and SENP8 block-2 -7.
Cc1cc(NC(=O)c2ccc3sc([C@@H]4O[C@H](CO)[C@H](O)[C@H](O)[C@H]4O)nc3c2)no1 was read as EBI2 block -8 and SENP8 block-1 21.
`CCOC(=O)CSc1nnc(SCCN2C(=O)c3ccccc3C2=O)s1` gave EBI2 block -15, AHR act 1, SENP6 inh -4, SENP8 block-1 23, SENP7 block 7 and SENP8 block-2 3.
Screening Cc1cccc(-c2nnc(-c3ccc4ccccc4c3)o2)c1 returned EBI2 block 25 and SENP8 block-1 -302.
`Cc1nc2cc(-c3ccccc3)nn2c(C)c1CCC(=O)NC(C)c1ccc2c(c1)OCCO2` (stereo unspecified) gave EBI2 block 6, AHR act -12, SENP6 inh -20, SENP8 block-1 -401, SENP7 block -8 and SENP8 block-2 -7.
`O=[N+]([O-])c1ccc(/C=[N+](\[O-])CCO)o1` gave EBI2 block -13, AHR act 1, SENP6 inh 7, SENP8 block-1 45*, SENP7 block -2, SENP8 block-2 5 and SENP8 conf 18.
`Cc1cccc(C)c1NC(=O)C(c1ccc(C#N)cc1)n1c(=O)c(-c2cc3ccccc3[nH]2)nc2ccccc21` (stereo unspecified) gave EBI2 block 9 and SENP8 block-1 -386.
Screening Cc1c(C)c(C)c(C(=O)C2CCN(c3ccc([N+](=O)[O-])cn3)CC2)c(C)c1C returned EBI2 block -11, AHR act 0, SENP6 inh 5, SENP8 block-1 44*, SENP7 block 0, SENP8 block-2 6 and SENP8 conf 16.
For Cc1cc(C)c(OCC(=O)OCC(=O)NCC2CCCCC2)c(C)c1 the results were EBI2 block -9, AHR act -1, SENP6 inh -6, SENP8 block-1 9, SENP7 block 1 and SENP8 block-2 -7.
`CC(C)CCCC(C)NS(=O)(=O)Cc1ccccc1` (stereo unspecified) gave EBI2 block 10, AHR act 2, SENP6 inh 4, SENP8 block-1 28, SENP7 block -4 and SENP8 block-2 -10.
`Cc1ccc(NC(=O)c2ccc(CN3CCc4ccccc4C3)cc2)cc1` gave EBI2 block 19, AHR act 19, SENP6 inh 21, SENP8 block-1 71*, SENP7 block 12, SENP8 block-2 6 and SENP8 conf 29.
Screening CC(=Nc1ccccc1O)c1sc2ccccc2c1O returned EBI2 block 2, AHR act 13, SENP6 inh 33, SENP8 block-1 -34, SENP7 block 14 and SENP8 block-2 -3.
